The values that follow come from PubChem BioAssay (NCATS).

“And” between values parts separate entries of the source, which are not always exact repeats. Equal values may be shown once. Values without a mark were called inactive. Inconclusive results are not listed. The source made the active and inactive calls. Unless noted, calls follow the shape of the dose curve; as a rule, active = well fitted curve in either direction with a large enough effect (not every such curve was filed as active); inconclusive = small, poorly fitted or top-dose-only effect, or another doubt; inactive = flat fitted curve, though single readings scatter.

A short description of experiment [1]: AP1 Signaling Pathway (AID 357).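 Also: ME-180 reporter cells stimulated with EGF at its EC50 level; % is scaled to controls: 0 for no effect and ±100 for the full control effect.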 In a few lines: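 In this screen, ME-180 cells in Opti-MEM with 0.5% dialyzed FBS received EC50 EGF and compound titrations for 5 h. AP-1 reporter beta-lactamase was detected via CCF4 ratio, giving AC50 for positive and negative modulators.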
In experiment [2] the target is Cytochrome P450 1A2 (Homo sapiens) (UniProt P05177). In words: p450-cyp1a2 (AID 410; calls by dose curve; also: potency is read from the fitted curve at half-maximal effect). In a few lines:
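Luminescent readout of luciferin formed from Luciferin-ME by human CYP1A2; data normalized against complete inhibition by 57 uM furafylline. Enzyme 20nM, substrate 100uM at Km, 100mM KPO4 buffer, 60 min reaction at room temperature.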

A short description of experiment [3]: Stat Signaling Pathway (AID 446).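 Also: ME-180 cervical cancer cells given 40 pM IL-6 alongside compound; SIE-controlled beta-lactamase reporter measured as 460/530 nm FRET emission ratio; % is scaled to controls: 0 for no effect and ±100 for the full control effect.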 In a few lines: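 Reporter line: ME-180 cervical carcinoma, SIE-beta-lactamase. Treatment: compound with 40 pM IL-6, 5 hrs, 37 C, in low-serum OPTI-MEM with 10 mM HEPES pH 7.3. Detection: 460/530 nm fluorescence.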
Experiment [4] has as its target Glucocorticoid receptor (Homo sapiens) (UniProt P04150). Description: GR-GFP Redistribution (AID 450;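 active = compounds whose dose series gives a full or clear partial fitted curve of increased nuclear translocation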; also: potency is read from the fitted curve at half-maximal effect). The conditions noted are these: U2OS GR-GFP nuclear translocation, laser cytometry, 2 h.
Experiment [5] has the same target. In words: GR-EFC Redistribution (AID 451; calls by dose curve; also: potency is read from the fitted curve at half-maximal effect). As to conditions: CHO-K1 GR-EFC translocation, beta-gal luminescence, 2 h. An outline of the steps:
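Translocation of GR-ED fusion to nuclear EA restores b-gal, read by luminescence after 1 h room-temperature detection. Engineered CHO-K1 biosensor cells, 1,000/well, exposed 2 h at 37 C to titrations up to 46 uM final.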

Experiment [6] addresses Mitogen-activated protein kinase 10 (Mus musculus) (UniProt Q61831). In words: JNK3 AlphaScreen Assay (AID 530).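 Also: kinase came from lysate of stimulated human HepG2 cells.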 Also: potency is read from the fitted curve at half-maximal effect.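 As to activity change, negative = inhibition: signal reports phosphorylation of biotinylated GST-cJun 1-79 at Ser73 with 10 µM ATP; % is scaled to controls: 0 for no effect and ±100 for the full control effect.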 In a few lines: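 Compound titrations were preincubated 15 minutes at room temperature with substrate, antibody and pre-activated JNK3-containing HepG2 lysate. Reactions were started with 10 uM ATP and stopped with EDTA-containing bead buffer for AlphaScreen detection.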
On the technique in general: In Alpha technology, singlet oxygen from a donor bead excites a nearby acceptor bead.

Experiment [7] concerns the target 3',5'-cyclic-AMP phosphodiesterase 4B (Homo sapiens) (UniProt Q07343). In words: qHTS Assay for Inhibitors of PDE-IV (AID 607; active = well fitted activation curve with a large enough effect in the main read-out, with a control signal flat, not every such curve was filed as active; also: % of control where 0% means no effect). An outline of the steps: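 Cell-based read-out of cAMP via a modified cyclic nucleotide-gated channel and membrane potential dye (535/590 nm) in HEK293 cells expressing PDE4 endogenously. Compounds tested up to 22.9 uM final; 100 uM RO 20-1724 reference.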

Experiment [8] can be described thus: NFAT Signaling Pathway (AID 444).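 Also: carbachol stimulus at about its EC50 of 1 µM final; % is scaled to controls: 0 for no effect and ±100 for the full control effect.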 The conditions noted are these: Jurkat NFAT-bla M1, carbachol, beta-lactamase ratio, 5 h. An outline of the steps: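 Read-out: CCF4 FRET ratio (460 nm/530 nm) after 1 h RT dye loading, used for %activity and AC50 from titration series. Cells: Jurkat NFAT-β-lactamase/M1 line, treated with compound plus 1 uM carbachol for 5 h, 37 °C.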

Experiment [9] can be described thus: Cell Viability - BJ (AID 421; calls by dose curve;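 also: potency is read from the fitted curve at half-maximal effect; cells exposed to compound for 40 hours at 37 °C before readout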). The conditions noted are these: BJ fibroblast viability, qHTS. In a few lines: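 Cytotoxicity as drop in intracellular ATP (CellTiter-Glo, 20 min RT) after 40 hr compound exposure of BJ fibroblasts at 37 °C. Titrations scaled between DMSO and 100 uM tamoxifen, Hill-fitted for AC50.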
Experiment [10] is described as follows: Cell Viability - Jurkat (AID 426;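 active = dose-dependent loss of cell ATP signal giving a full or clear fitted curve, ranked by lower potency value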; also: potency is read from the fitted curve at half-maximal effect). As to conditions: qHTS. An outline of the steps:
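qHTS, 1536-well; Jurkat E6-1, 5000 cells/well, complete medium; cpd 40 hr, 37 °C; CellTiter-Glo 20 min RT; luminescence. AC50 by Hill fit.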
(Quantitative high-throughput screening tests each substance at several concentrations.)

Experiment [11] is described as follows: Cell Viability - Hek293 (AID 427;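 active = compounds whose dose-response curve shows a full or clear partial loss of cell viability, called from curve shape rather than a numeric limit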;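 also: potency is read from the fitted curve at half-maximal effect; cells exposed to compound for 40 hours at 37 °C before reading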). The conditions noted are these: qHTS. In a few lines:
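Luminescent ATP content (CellTiter-Glo, 20 min at room temperature) was measured after a 40 hr, 37 °C compound exposure of HEK293 cells. AC50 values came from Hill-equation fits of qHTS concentration-response data normalized to DMSO and 100 uM tamoxifen.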

Experiment [12] is described as follows: Cell Viability - HepG2 (AID 433; calls by dose curve;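 also: potency is read from the fitted curve at half-maximal effect; potency for ATP loss meaning cytotoxicity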). As to conditions: qHTS. In a few lines: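 HepG2 hepatocellular carcinoma cells (1500/well) were treated with compounds for 40 h at 37 °C in complete medium; intracellular ATP was read by CellTiter-Glo luminescence. Data were normalized to DMSO and 100 uM tamoxifen, and AC50 came from Hill fits.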
Experiment [13] is described as follows: Cell Viability - SK-N-SH (AID 435; calls by dose curve;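 also: potency is read from the fitted curve at half-maximal effect; compound exposure lasted 40 h at 37 °C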). The conditions noted are these: SK-N-SH neuroblastoma cell viability qHTS. An outline of the steps: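 SK-N-SH human neuroblastoma cells (1500/well) were exposed to compounds in complete medium for 40 h at 37 °C, and intracellular ATP was then measured by CellTiter-Glo luminescence. AC50 was taken from Hill fits, normalized to DMSO and 100 uM tamoxifen.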

The nature of experiment [14]: Cell Viability - N2a (AID 540; active = well fitted curve in the direction sought with a large enough effect; an effect the other way counts as inactive or inconclusive;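 also: plate controls were DMSO alone for no effect and tamoxifen control for full effect; nearly all actives have a fitted effect of over 45% in size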). As to conditions: N2a mouse neuroblastoma cell viability; activity change, negative = cytotoxicity: at 92.2 µM (top of the series). An outline of the steps: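 Luminescent ATP signal (CellTiter-Glo, 20 min at room temperature) served as the viability read-out after N2a cells were treated with compounds for 40 hours at 37 °C. Concentration-response data were fitted to the Hill equation for AC50.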

Experiment [15] in a line: Cell Viability - NIH 3T3 (AID 541; active = well fitted curve in the direction sought with a large enough effect; an effect the other way counts as inactive or inconclusive;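 also: plate controls were DMSO alone for no effect and tamoxifen positive control for full effect; nearly all actives have a fitted effect of over 25% in size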). An outline of the steps:
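Luminescent ATP signal (CellTiter-Glo) served as the viability read-out after NIH 3T3 cells were exposed to compounds over a concentration range for 40 hr at 37 °C. Hill-equation modelling of concentration-response data gave AC50.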

Experiment [16] can be described thus: Cell Viability - HUV-EC-C (AID 542; active = well fitted curve in the direction sought with a large enough effect; an effect the other way counts as inactive or inconclusive; also: nearly all actives have a fitted effect of over 35% in size; also: potency is read from the fitted curve at half-maximal effect). An outline of the steps:
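qHTS cytotoxicity: HUV-EC-C, 1000 cells/well, 5 hr settle, compound 40 hr 37 °C, CellTiter-Glo, luminescence. AC50 via Hill equation.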

A short description of experiment [17]: Cell Viability - H-4-II-E (AID 543; active = well fitted curve in the direction sought with a large enough effect; an effect the other way counts as inactive or inconclusive; also: nearly all actives have a fitted effect of over 35% in size; also: potency is read from the fitted curve at half-maximal effect). In a few lines: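 Luminescent ATP signal (CellTiter-Glo) served as the viability read-out, with cytotoxicity seen as a concentration-dependent ATP drop. Cells were treated for 40 hours in complete medium. AC50 values derive from Hill-equation modelling.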
Experiment [18] can be described thus: Cell Viability - SH-SY5Y (AID 544; active = well fitted curve in the direction sought with a large enough effect; an effect the other way counts as inactive or inconclusive;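 also: 0% = DMSO alone and -100% = 100 µM tamoxifen; nearly all actives have a fitted effect of over 55% in size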). In a few lines: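 Luminescent ATP read-out (CellTiter-Glo) measures loss of viable SH-SY5Y neuroblastoma cells after 40 hr compound exposure at 37 °C. AC50 values derive from standard Hill modelling of qHTS concentration-response data.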
Experiment [19] in a line: Cell Viability - Renal Proximal Tubule (AID 545; active = well fitted curve in the direction sought with a large enough effect; an effect the other way counts as inactive or inconclusive;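 also: 0% = DMSO only and -100% = 100 µM tamoxifen; nearly all actives have a fitted effect of over 40% in size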). In a few lines:
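Primary rat renal proximal tubule cells (1000/well) were treated with compounds for 40 hr at 37 °C in complete medium. Intracellular ATP was measured by CellTiter-Glo luminescence, and AC50 values came from Hill-equation fits of concentration-response data.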

Experiment [20] is described as follows: Cell Viability - Mesenchymal (AID 546; active = well fitted curve in the direction sought with a large enough effect; an effect the other way counts as inactive or inconclusive;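 also: cells exposed to compound for 40 hours before reading; 0% = DMSO only and -100% = 100 µM tamoxifen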). An outline of the steps:
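AC50 values reflect the drop in intracellular ATP in a human kidney mesenchymal line derived from normal glomeruli. Treatment lasts 40 hr at 37 °C in complete medium, and the signal comes from CellTiter-Glo luminescence.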

3',5'-cyclic-AMP phosphodiesterase 4B (Homo sapiens), sequence (Q07343 whole entry, looked up): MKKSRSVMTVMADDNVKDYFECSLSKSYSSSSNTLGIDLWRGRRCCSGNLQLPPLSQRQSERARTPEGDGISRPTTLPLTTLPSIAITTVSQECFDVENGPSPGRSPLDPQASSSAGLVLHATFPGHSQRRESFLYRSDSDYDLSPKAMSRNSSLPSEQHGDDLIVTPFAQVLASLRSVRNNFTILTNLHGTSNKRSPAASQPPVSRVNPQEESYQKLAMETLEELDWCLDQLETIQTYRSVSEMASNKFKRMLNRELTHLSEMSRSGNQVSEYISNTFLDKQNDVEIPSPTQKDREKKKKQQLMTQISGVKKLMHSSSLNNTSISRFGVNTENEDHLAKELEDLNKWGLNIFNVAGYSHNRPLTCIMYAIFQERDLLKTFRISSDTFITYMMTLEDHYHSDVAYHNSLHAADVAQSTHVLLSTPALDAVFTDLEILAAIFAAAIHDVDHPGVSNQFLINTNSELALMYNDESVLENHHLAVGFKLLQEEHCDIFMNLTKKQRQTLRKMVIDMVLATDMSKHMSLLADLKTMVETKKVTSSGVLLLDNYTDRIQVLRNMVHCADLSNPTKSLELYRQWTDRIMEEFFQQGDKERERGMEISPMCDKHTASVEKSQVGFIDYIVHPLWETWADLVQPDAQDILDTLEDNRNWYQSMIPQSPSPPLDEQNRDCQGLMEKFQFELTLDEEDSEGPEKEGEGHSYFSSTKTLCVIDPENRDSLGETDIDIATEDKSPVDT
Cytochrome P450 1A2 (Homo sapiens), sequence (P05177 whole entry, looked up): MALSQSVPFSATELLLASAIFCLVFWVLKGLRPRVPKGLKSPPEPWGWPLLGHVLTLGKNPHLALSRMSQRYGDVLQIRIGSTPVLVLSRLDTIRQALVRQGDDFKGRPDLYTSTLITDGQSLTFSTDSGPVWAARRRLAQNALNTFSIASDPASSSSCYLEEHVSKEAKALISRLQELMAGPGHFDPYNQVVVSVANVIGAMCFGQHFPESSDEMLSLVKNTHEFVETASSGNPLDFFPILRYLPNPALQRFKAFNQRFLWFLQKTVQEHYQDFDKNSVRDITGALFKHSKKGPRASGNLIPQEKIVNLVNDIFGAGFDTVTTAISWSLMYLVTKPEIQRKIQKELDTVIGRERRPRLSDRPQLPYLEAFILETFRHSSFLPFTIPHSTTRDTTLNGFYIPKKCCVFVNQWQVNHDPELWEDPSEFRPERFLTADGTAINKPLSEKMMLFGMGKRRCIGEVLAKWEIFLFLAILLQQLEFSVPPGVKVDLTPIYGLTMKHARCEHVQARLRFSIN
Glucocorticoid receptor (Homo sapiens), sequence (P04150 whole entry, looked up): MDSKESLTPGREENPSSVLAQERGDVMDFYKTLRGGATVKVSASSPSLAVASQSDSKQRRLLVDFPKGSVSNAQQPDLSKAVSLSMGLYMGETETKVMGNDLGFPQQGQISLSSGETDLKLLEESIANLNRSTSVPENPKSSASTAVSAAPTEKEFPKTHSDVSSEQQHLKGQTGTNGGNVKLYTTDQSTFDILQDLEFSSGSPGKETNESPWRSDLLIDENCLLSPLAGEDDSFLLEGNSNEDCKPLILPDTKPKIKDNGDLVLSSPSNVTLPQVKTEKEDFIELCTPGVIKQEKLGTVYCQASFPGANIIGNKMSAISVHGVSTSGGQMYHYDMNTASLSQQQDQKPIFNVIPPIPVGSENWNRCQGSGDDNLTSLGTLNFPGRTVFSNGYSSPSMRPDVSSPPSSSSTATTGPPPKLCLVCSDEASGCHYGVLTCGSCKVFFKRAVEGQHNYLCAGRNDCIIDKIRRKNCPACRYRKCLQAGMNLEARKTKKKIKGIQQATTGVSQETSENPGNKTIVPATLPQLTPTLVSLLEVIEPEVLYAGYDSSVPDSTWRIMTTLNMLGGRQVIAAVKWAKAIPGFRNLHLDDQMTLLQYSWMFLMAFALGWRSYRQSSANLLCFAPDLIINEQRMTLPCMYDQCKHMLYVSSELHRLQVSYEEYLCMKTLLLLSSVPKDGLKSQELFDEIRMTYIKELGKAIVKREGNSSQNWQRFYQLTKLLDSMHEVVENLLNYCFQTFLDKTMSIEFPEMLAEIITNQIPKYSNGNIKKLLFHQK

For the molecule `CN1C(C(=O)Nc2ccccn2)=C(O)c2sccc2S1(=O)=O`, the molecule was called inactive in experiment [1], in [3] and in experiment [7]. The Potency result in experiment [2] and in [6] was “inactive” in each case. Further, the Potency in [4] and in experiment [5] was over 20.6 µM in each case.

Turning to `Cc1cc(=O)oc2cc(O)ccc12`, the outcome in experiment [1], in [3] and in [7] was inactive. Also, the Potency in experiment [2] was 3.98 µM (active). The Potency result in [6] was “inactive”.

Consider `NC(=NCc1ccccc1)NC(=O)c1nc(Cl)c(N)nc1N`, for which the outcome in experiment [1], in [3] and in experiment [7] was inactive. The Potency in [2] was 12.6 µM (active) and 10 µM (active); in [4], > 46 µM and > 20.6 µM; in experiment [5] it was > 46 µM and > 20.6 µM. Also, in [6], the Potency result is “inactive”.

On to `CC1(C)C(=O)N(CCN2CCC(C(=O)c3ccc(F)cc3)CC2)c2ccccc21`, for which the result in [1], in experiment [3] and in experiment [7] was inactive. Besides, the Potency result in experiment [2] is “inactive”. In addition, the activity change, negative = inhibition in [8] (at 38 µM (top of the series)) is -22.8%. The Potency in experiment [4] and in experiment [5] was over 46 µM in each case.

As for `O=c1c(O)c(-c2cc(O)c(O)c(O)c2)oc2cc(O)cc(O)c12`, the call in [1], in [3] and in experiment [7] was inactive. Further, the Potency in [2] was 5.01 µM (active) and 2 µM (active) and 7.94 µM (active); in [4] it was > 46 µM and > 20.6 µM; in experiment [5], > 46 µM and > 20.6 µM; in [6], 12.6 µM (active).

Consider `Cc1cccc(C#Cc2ccccc2)n1`, for which the result in [1], in [3] and in [7] was inactive. Besides, the Potency is 631 nM (active) and 158 nM (active) in experiment [2]; over 46 µM in experiment [4]; over 46 µM in experiment [5]. The Potency result in [6] was “inactive”.

Turning to `COc1c2occc2cc2ccc(=O)oc12`, the call in experiment [1] and in [3] was inactive. Moreover, the Potency in experiment [9] is over 92 µM; in experiment [10], over 92 µM; in experiment [11] it was over 92 µM; in experiment [12], over 92 µM; in [13], over 92 µM; in experiment [4], over 20.6 µM. The Potency in experiment [5] is over 20.6 µM. For the same molecule, the Potency entry in [6], in experiment [14], in [15], in [16], in experiment [17] and in experiment [18] was “inactive” in each case. The Potency entry in experiment [19] and in experiment [20] was “inactive” throughout.

Regarding `COc1cc2nc(N3CCN(C(=O)C4CCCO4)CC3)nc(N)c2cc1OC` (centres undefined), the outcome in [1] and in experiment [3] was inactive. In addition, in experiment [4], the Potency was over 20.6 µM.

Turning to `O=c1ccc2ccc(O)c(O)c2o1`, the molecule was classed as inactive in experiment [1], in experiment [3] and in experiment [7]. For the same molecule, in [8] (at 38 µM (top of the series)), the activity change, negative = inhibition was -9.14%. In addition, the Potency in experiment [4] and in experiment [5] was over 46 µM each time. Moreover, the Potency result in experiment [6] is “inactive”.

Consider `CC(C)Oc1ccc2c(=O)c(-c3ccccc3)coc2c1`, for which the molecule was called inactive in [1] and in experiment [3]. For the same molecule, the activity change, negative = inhibition in [8] (at 17.2 µM (top of the series)) was 5.32%. Also, in [4], the Potency is over 20.6 µM.

For `COc1ccc2cc([C@H](C)C(=O)O)ccc2c1`, the result in [1] and in experiment [3] was inactive. Moreover, in experiment [6], the Potency result was “inactive”.

Regarding `N=C(N=C(N)N)N1CCOCC1`, the molecule was classed as inactive in experiment [1], in [3] and in [7]. Moreover, the Potency was > 20.6 µM and > 46 µM in [4]; > 20.6 µM and > 46 µM in [5]. For the same molecule, the Potency entry in experiment [6] is “inactive”.

Turning to `CCCCN(CCCC)CCC(O)c1cc2c(Cl)cc(Cl)cc2c2cc(C(F)(F)F)ccc12` (centres undefined), the molecule was classed as inactive in experiment [1], in [3] and in experiment [7]. Further, the activity change, negative = inhibition in experiment [8] (at 17.2 µM (top of the series)) is 14.4%. Besides, the Potency in [4] and in experiment [5] was over 20.6 µM in each case. Also, the Potency result in experiment [6] is “inactive”.

Turning to `O=C1NC(=O)C(c2ccccc2[N+](=O)[O-])=C1Nc1ccc(O)c(Cl)c1`, the Potency in experiment [2] is 7.94 µM (active); in experiment [4], over 46 µM; in [5] it was over 46 µM. In addition, the outcome in experiment [3] and in [7] was inactive.

Turning to `Cc1cc(O)c2c(c1)C(=O)c1cc(O)cc(O)c1C2=O`, the Potency was 3.16 µM (active) and 398 nM (active) in [2]; over 92 µM in experiment [9]; 35 µM (active) in [13]; over 46 µM in experiment [4]; over 46 µM in experiment [5]; 31.6 µM (active) in experiment [16]. Further, the Potency in experiment [17] is 63.1 µM (active). Also, the activity change, negative = cytotoxicity in experiment [14] is -117% (active). The Potency entry in [19] was “inactive”. For the same molecule, in experiment [7], the result was inactive.

On to `CN1CCC(=C2c3ccccc3CCc3sccc32)CC1`, for which the Potency entry in experiment [2] and in [6] was “inactive” in each case. For the same molecule, the result in [3] was inactive.

`CCCCC(CC)COC(=O)C(C#N)=C(c1ccccc1)c1ccccc1` (centres undefined): the Potency in experiment [9], in [10], in experiment [11], in experiment [12] and in experiment [13] was over 92 µM throughout. In addition, the Potency result in experiment [16], in experiment [18], in experiment [19] and in experiment [20] was “inactive” each time.
